The record followed here is PubChem BioAssay.

Test [1] deals with Wnt5a (protein binding on small-molecule microarray). Nature of the test: Wnt5a binders on small-molecule microarray, primary screen, biophysical, 635/667 nm fluorescence (AID 1142).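 Note: fluorescence read at 667 nm with signal to noise per printed feature.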 The note with it: 635 nm fluorescence, higher = more signal.
Test [2] can be described thus: cell viability in Huh7 cells, primary screen, cytotoxicity control for HCV replication inhibitor project, CellTiter-Glo luminescence, basal, 48 h (AID 1143).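 Note: Huh7 hepatoma cells carrying a hepatitis C replication reporter with no stimulus; test concentration not given here.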 The note with it: Huh7 HCV replicon, higher = more signal, called active from +8 up or from −8 down.
Test [3] can be described thus: P. aeruginosa biofilm formation inhibitors, primary screen, PAO1 strain, BacTiter-Glo luminescence, LB-PBS (AID 1144). The note with it: 12 h, higher = more signal.
The nature of test [4]: CREB reporter modulators without forskolin, primary screen, cell-based, PC12, CRE-LacZ reporter, unstimulated (AID 1145). The note with it: no forskolin, luminescence, 4.5 h, higher = more signal, called active from +8 up or from −8 down.
Test [5] is described as follows: CREB reporter modulators under forskolin, primary screen, cell-based, PC12, CRE-LacZ reporter, forskolin-stimulated (AID 1146).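 Note: PC12 cells with 6xCRE LacZ reporter stimulated by forskolin 10 µM; beta-galactosidase reporter signal reflecting CREB driven transcription.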 Particulars: luminescence, 4.5 h, higher = more signal, called active from +8 up or from −8 down.
Test [6] deals with Streptavidin (Streptomyces avidinii) (UniProt P22629). Nature of the test: streptavidin binders on small-molecule microarray, primary screen, artefact control for SMM compound annotation, biophysical, 635/667 nm fluorescence (AID 1147).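 Note: signal reflects streptavidin binding to arrayed compounds as a control protein.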 Particulars: streptavidin binding, higher = more signal.
Test [7] is described as follows: small-molecule binders of probe aInhba, primary screen, biochemical, small-molecule microarray, 635/667 nm fluorescence (AID 1148).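 Note: score merges 667nm spot fluorescence with signal-to-noise for antibody binding to printed compounds.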 Particulars: higher = more signal.
The target of test [8] is Torsin-1A (Homo sapiens) (UniProt O14656). Nature of the test: torsin A binders from cell lysate, primary screen, small-molecule microarray, wild-type, 635/667 nm (AID 1149). Particulars: COS7 hTOR1A-WT lysate, 635 nm fluorescence, higher = more signal.
Test [9] shares this target. The experiment in a line: small-molecule binders of mutant TOR1A in lysate, primary screen, cell lysate, small-molecule microarray, COS7 lysate, 635/667 nm fluorescence (AID 1150).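 Note: score pools 667 nm emission and signal to noise measuring lysate protein binding.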 The note with it: COS7 hTOR1A mutant lysate, 635 nm fluorescence, higher = more signal.
Test [10] deals with Sonic hedgehog protein (Shh). Nature of the test: small-molecule binders of Shh protein, primary screen, biochemical, small-molecule microarray, 635/667 nm fluorescence (AID 1151).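 Note: Shh protein binding to compounds spotted on small-molecule microarray slides; score combines spot fluorescence intensity with signal-to-noise across triplicate slides.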 The note with it: small-molecule microarray binding, 635 nm fluorescence; higher = more signal.

Activity calls are given as the source filed them. Unless noted, the rule behind the calls is not given here.

Streptavidin (Streptomyces avidinii), sequence (P22629 whole entry, looked up): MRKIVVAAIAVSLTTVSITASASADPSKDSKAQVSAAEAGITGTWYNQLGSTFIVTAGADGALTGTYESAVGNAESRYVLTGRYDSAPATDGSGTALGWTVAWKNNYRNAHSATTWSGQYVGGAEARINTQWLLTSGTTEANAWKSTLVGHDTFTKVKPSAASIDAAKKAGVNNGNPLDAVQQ
Torsin-1A (Homo sapiens), sequence (O14656 whole entry, looked up): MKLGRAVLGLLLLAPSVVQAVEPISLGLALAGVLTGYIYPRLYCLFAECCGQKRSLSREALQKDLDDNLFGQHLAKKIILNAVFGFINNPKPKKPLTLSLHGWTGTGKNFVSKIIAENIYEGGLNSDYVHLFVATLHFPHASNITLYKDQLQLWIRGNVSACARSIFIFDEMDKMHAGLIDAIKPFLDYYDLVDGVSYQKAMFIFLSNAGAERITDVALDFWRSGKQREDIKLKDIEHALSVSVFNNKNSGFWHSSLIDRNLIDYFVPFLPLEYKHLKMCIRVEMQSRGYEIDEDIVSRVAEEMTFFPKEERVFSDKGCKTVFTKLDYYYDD

In the case of `COC(=O)c1ccc(OC)c(/C=C\CC(OC(C)=O)c2ccccc2)c1` (stereo not given), the composite z-score is -0.136 in test [1]; 3.16 in test [6]; -0.179 in test [7]; -0.0525 in the test with Torsin-1A (Homo sapiens) [8]; -0.165 in the test with Torsin-1A (Homo sapiens) [9]; 0.539 in test [10]. Also, the z-score in test [2] was -1.38 (inactive); in test [3], 0.623 (inactive); in test [4] it was 0.479 (inactive); in test [5], -0.0792 (inactive).

Take `C=CC(COC(C)=O)NS(=O)(=O)c1ccc(Br)cc1` (stereo not given): the composite z-score in [1] is 0.136; in [6], 0.923; in test [7], -0.105; in the test with Torsin-1A (Homo sapiens) [8], 0.211; with Torsin-1A (Homo sapiens) [9], 0.385; in [10], 0.948. In addition, the z-score was 0.0481 (inactive) in [2], 0.465 (inactive) in test [3], 2.39 (inactive) in [4] and 1.33 (inactive) in test [5].

`NCCCCCCNC(=O)[C@H]1C[C@H]2C(=O)NCC(=O)N2[C@H]1c1cccc(OCCO)c1`: the composite z-score in test [1] is 0.363; in test [6], 0.485; in [7] it was -0.128; with Torsin-1A (Homo sapiens) [8], 1.16; with Torsin-1A (Homo sapiens) [9] it was 0.872; in test [10], 1.61. Besides, the z-score in test [2] was 0.0443 (inactive); in test [3], 0.0567 (inactive); in [4] it was -0.675 (inactive); in [5] it was -0.405 (inactive).

Turning to `[N-]=[N+]=Nc1ccccc1C[C@]1(C(=O)NCCN2CCOCC2)N=C(c2ccc(OCCCO)cc2)O[C@H]1c1ccccc1`, the composite z-score in test [1] was 0.577; in test [6] it was -0.186; in [7], 0.101; with Torsin-1A (Homo sapiens) [8], 0.729; with Torsin-1A (Homo sapiens) [9] it was 0.749; in [10], 0.109. Moreover, the z-score in [2] is -2.47 (inactive); in test [3], 0.355 (inactive); in test [4], 0.4 (inactive); in test [5] it was -0.604 (inactive).

`COCC1=C2[C@@H](CCc3ccccc3)OB(O)C[C@@H]2[C@@H]2C(=O)N(Cc3ccccc3)C(=O)[C@@H]2C1`: the composite z-score is 0.278 in test [1]; 0.0569 in test [6]; -0.152 in [7]; -0.427 with Torsin-1A (Homo sapiens) [8]; 0.0316 with Torsin-1A (Homo sapiens) [9]; 0.333 in test [10]. The z-score in test [2] is 0.0597 (inactive); in test [3] it was 1.07 (inactive); in [4], 0.663 (inactive); in test [5] it was -0.0777 (inactive).

In the case of `CC(C)(C)OC(=O)CC[C@@]1(C(=O)O)N=C(c2ccc(OCCCO)cc2)O[C@@H]1c1ccccc1N=[N+]=[N-]`, the composite z-score in test [1] was 0.52; in [6] it was 1.01; in [7], 0.179; with Torsin-1A (Homo sapiens) [8], 1.21; with Torsin-1A (Homo sapiens) [9], 1.22; in [10], -0.905. The z-score in [2] is 0.0429 (inactive); in test [3], 0.561 (inactive); in test [4], -0.183 (inactive); in [5] it was -0.406 (inactive).

For the compound `CCOC(=O)C1=CCC(C(C)(C)C)N(S(=O)(=O)c2ccc(C)cc2)C1` (stereo not given), the composite z-score in test [1] is 0.858; in [6], 1.6; in test [7], -0.0933; with Torsin-1A (Homo sapiens) [8], 0.881; with Torsin-1A (Homo sapiens) [9], 1.67; in [10], 0.722. Further, the z-score in test [2] was -4.52 (inactive); in test [3], 1.19 (inactive); in test [4] it was 0.883 (inactive); in test [5], 0.639 (inactive).

For the compound `N[C@@H](Cc1ccccc1)Cn1cc(-c2ccccc2)nn1`, the composite z-score in [1] was -0.15; in test [6], 0.861; in [7], -0.0963; in the test with Torsin-1A (Homo sapiens) [8], -0.0409; with Torsin-1A (Homo sapiens) [9], -0.0827; in test [10], 0.0939. The z-score was -2.58 (inactive) in test [2], -0.244 (inactive) in test [3], 0.0035 (inactive) in test [4] and 0.292 (inactive) in test [5].

As for `CC(=O)C1=CCC(c2ccccc2)N(S(=O)(=O)c2ccc(C)cc2)C1` (stereo not given), the composite z-score in [1] was -0.004; in test [6] it was 1.69; in test [7], -0.0087; in the test with Torsin-1A (Homo sapiens) [8], 0.911; with Torsin-1A (Homo sapiens) [9], 1.55; in test [10], -0.194. For the same compound, the z-score in test [2] was -1.06 (inactive); in test [3] it was -0.65 (inactive); in test [4] it was -0.116 (inactive); in test [5], 0.151 (inactive).

With `COC(=O)C(CC#Cc1ccc2c(c1)[C@]1(C(=O)N2)[C@H](C(=O)NC[C@H](O)c2ccccc2)[C@H]2C(=O)O[C@H](c3ccccc3)[C@H](c3ccccc3)N2[C@@H]1c1ccc(OCCO)cc1)C(=O)OC`, the composite z-score in test [1] came to 1.08; in test [6] it was 2.55; in test [7], 0.859; with Torsin-1A (Homo sapiens) [8], 1.69; with Torsin-1A (Homo sapiens) [9], 1.09; in [10], 1.6. Further, the z-score in [2] was -1.02 (inactive); in test [3], -0.419 (inactive); in test [4], 0.0653 (inactive); in test [5] it was -0.291 (inactive).

Take `CCCC[C@@H]1C[C@H]1[C@@H](NC(=O)c1ccc(-c2ccccc2)cc1)c1ccc(-c2ccccc2)cc1`: the composite z-score is 0.198 in test [1]; 0.305 in test [6]; 0.0111 in test [7]; 0.0287 with Torsin-1A (Homo sapiens) [8]; -0.0963 with Torsin-1A (Homo sapiens) [9]; 2.02 in [10]. For the same compound, the z-score was -2.94 (inactive) in test [2], 0.0911 (inactive) in test [3], 0.394 (inactive) in [4] and 1.7 (inactive) in test [5].

As for `COC(=O)[C@@]1(Cc2ccc(OC)cc2)[C@H]2c3cc(C(=O)N4CCCC4)n(Cc4ccccn4)c3C[C@H]2CN1C(=O)c1ccccc1`, the composite z-score in [1] was 0.782; in test [6], 0.523; in [7] it was 1.1; in the test with Torsin-1A (Homo sapiens) [8], -0.367; with Torsin-1A (Homo sapiens) [9], 1.05; in test [10], -0.622. The z-score in test [2] is -1.47 (inactive); in [3] it was 0.621 (inactive); in [4], 0.201 (inactive); in test [5], 1.03 (inactive).

Regarding `COC(=O)[C@@]1(Cc2ccccc2)[C@H]2c3cc(C(=O)N(C)C)n(Cc4c(-c5ccccc5)noc4C)c3C[C@H]2CN1C(=O)c1ccccc1`, the composite z-score in test [1] was 0.235; in test [6] it was 1.47; in [7] it was 0.308; with Torsin-1A (Homo sapiens) [8], 0.301; with Torsin-1A (Homo sapiens) [9] it was 0.584; in test [10] it was -0.141. Moreover, the z-score in test [2] was -2.2 (inactive); in test [3], -0.0247 (inactive); in test [4], 0.201 (inactive); in test [5], -0.732 (inactive).
